Calls of active or inactive are those of the source. Calls follow the shape of the dose curve; as a rule, active = well fitted curve in the direction sought with a large enough effect in the repeat runs; inconclusive = weak or mixed curves; inactive = flat fitted curve, though single readings scatter.
Assay: qHTS assay to test for compound auto fluorescence at 535 nm (green) in HepG2 cell free culture (AID 720686)
Details: Cell-free medium, green autofluorescence 485/535 nm; series mostly up to 91.3 µM
Description: U.S. Tox21 Program National Center for Advancing Translational Sciences [NCATS] NIH Chemical Genomics Center [NCGC] U.S. Environmental Protection Agency [EPA] National Institutes of Environmental Health Sciences [NIEHS] National Toxicology Program [NTP] U.S. Food and Drug Administration [FDA] Tox21 Assay Overview: Compound auto fluorescence often interferes with screening of the compound library against various biological targets and signaling pathways. Some of these compounds may have fluorophoric properties. Such properties may interfere with the assay outputs resulting in false positives and/or negatives. To decrease such complications and ensure the compound activities are relevant in terms of biological response, the Tox21 10K compound library was screened for auto fluorescence. From the fluorophores used as reporter signals in our screening assays, the auto fluorescence equivalencies of compounds against three fluorophores have been evaluated: Triamterene, Fluorescein and Rose Bengal sodium for blue, green and red fluorescence, respectively. The fluorescence intensities were measured using Excitation/Emission wavelengths at 405/460nm, 485/535nm and 540/590nm for blue, green and red labels, respectively. This assay includes the green fluorescence data.
Tox21 Assay Protocol Summary: 5 uL of culture medium (MEM containing 10% FBS) per well was dispensed into black wall/clear bottom 1536-well plates using a Multidrop Combi Dispenser (ThermoFisher Scientific, Waltham, MA). After 23 nL compound or DMSO vehicle was transferred into assay plate by a pintool work station (Kalypsys, San Diego, CA), fluorescence intensities in the assay plates were measured by an Envision (PerkinElmer, Shelton, CT) plate reader using three labels for measuring blue, green and red fluorescence at […] 460, 535 and 590nm respectively.
% is scaled to controls: 0 for no effect and ±100 for the full control effect.

| Compound | outcome | fluorescence, % of fluorescein control |
| --- | --- | --- |
| Cc1ccc2c(c1)c1c3n2CCNC3CCC1 (stereo not given) | inactive | – |
| C1CCN2C[C@@H]3C[C@@H](CN4CCCC[C@@H]34)[C@H]2C1 | – | 0.104% [at 18.6 µM] (inactive) |
| CO/N=C(/C(=O)N[C@@H]1C(=O)N2C(C(=O)O)=C(Cn3nnc(C)n3)CS[C@H]12)c1csc(N)n1 | inactive | – |
| CCNC(=O)/C=C/c1cccc(Br)c1 | inactive | – |
| CCc1nccnc1C | inactive | – |
| Nc1ccc(/C=C/c2ccc(N)cc2S(=O)(=O)O)c(S(=O)(=O)O)c1 | inactive | – |
| CCCCCCCCCCCCCCCCI | – | 0.0097% [at 18.6 µM] (inactive) |
| CC1CCC(C(C)(C)S)C(=O)C1 (stereo not given) | inactive | – |
| O=C(CN1CCN(Cc2ccc3c(c2)OCO3)CC1)N1c2ccccc2Sc2ccccc21 | inactive | – |
| CCCCCC1CCCC(=O)O1 (stereo not given) | inactive | – |
| CN(C1CCCCC1)S(=O)(=O)c1ccccc1N | inactive | – |
| Cc1cccc(Nc2ccncc2S(=O)(=O)NC(=O)NC(C)C)c1 | – | 0.0067% [at 18.6 µM] (inactive) |
| FC(F)(F)c1ccc(Cl)cc1Cl | inactive | – |
| O=S(=O)(O)SSS(=O)(=O)O | inactive | – |
| COc1cc([N+](=O)[O-])ccc1N | inactive | – |
| CC(=O)OCC(=O)[C@@]1(O)[C@H](OC(C)=O)C[C@H]2[C@@H]3CCC4=CC(=O)C=C[C@]4(C)[C@@]3(F)[C@@H](O)C[C@@]21C | inactive | – |
| Oc1ccccc1Cc1ccccc1O | inactive | – |
| CC(C)=CC(C)(C)C | inactive | – |
| C/C=C(\C)C(=O)OCC/C=C\CC | inactive | – |
| CCCCOC(=O)C(=O)OCCCC | inactive | – |

| Compound | outcome | fluorescence, % of fluorescein control |
| --- | --- | --- |
| CC(C)SCc1ccco1 | inactive | – |
| CCC1COC(=O)O1 (stereo not given) | inactive | – |
| CC(C)(C)NCCO | inactive | – |
| Cc1ccccc1C(=O)N1CC/C(=N\OS(=O)(=O)O)c2ccc(Cl)cc21 | inactive | – |
| CCOc1ccc(NC(=O)OC(C)C)cc1OCC | inactive | – |
| Cc1nc([N+](=O)[O-])cn1-c1ccc([N+](=O)[O-])cc1 | inactive | – |
| CCC(C)(C)C1CCC(=O)CC1 | inactive | – |
| CC(=O)N(CC(O)CO)c1c(I)c(C(=O)NCC(O)CO)c(I)c(C(=O)NCC(O)CO)c1I (stereo not given) | inactive | – |
| CCC(C)(CCC(C)C)C(=O)[O-].CCC(C)(CCC(C)C)C(=O)[O-].[Zn+2] (stereo not given) | inactive | – |
| CNC(=O)C(c1ccccc1)c1ccccc1 | inactive | – |
| OC(CCN1CCCCC1)(c1ccccc1)c1ccccc1 | inactive | – |
| NS(=O)(=O)c1cc2c(cc1Cl)NC(C(Cl)Cl)NS2(=O)=O (stereo not given) | – | -0.0047% [at 18.6 µM] (inactive) |
| CC(=O)OCCCc1ccccc1 | inactive | – |
| CCCCCCCCCOCC1CO1 (stereo not given) | inactive | – |
| CNCc1ccccc1 | inactive | – |
| CC(C)(c1ccc(Oc2ccc3c(c2)C(=O)OC3=O)cc1)c1ccc(Oc2ccc3c(c2)C(=O)OC3=O)cc1 | inactive | – |
| CCCCC(=O)N(C)C | inactive | – |
| O=C1OC(=O)c2cc(Oc3ccc4c(c3)C(=O)OC4=O)ccc21 | inactive | – |
| Cc1ncc([N+](=O)[O-])n1CC(O)CCl (stereo not given) | – | -0.0146% [at 18.6 µM] (inactive) |
| CCCCC/C=C/CC(=O)OC | inactive | – |

Source: PubChem BioAssay (Tox21)
